High-throughput results from PubChem.
An excerpt weighted towards active compounds, which were near 5.1% of everything screened.
Tau fil binding: binds recombinant human tau filaments. P10636. recombinant tau filaments, thioflavin S fluorescence, 15 h; filaments grown with octadecylsulfate alongside compound. Potency, µM (series often up to 57.1 µM), inactives show at the top dose activity change, negative = inhibition. 2% of 71,000 active. AID 596;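 note: % is set by controls: 0 for no effect and ±100 for the full control effect; actives lower thioflavin S fluorescence by blocking filaments or displacing dye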
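Quantitative HTS: thioflavine S signal from ODS-induced tau filaments, excited at 450 nm, emission 510 nm. Conditions: 1 uM tau, 30 uM ODS, 15 h at 37 C, pH 7.4.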
DNA Pol III inh: blocks replication by bacterial DNA polymerase III holoenzyme; AID 603; reconstituted DNA polymerase III holoenzyme replication, biochemical; Potency, µM (titrated, usually from 57.1 µM), for inactives: at the highest dose activity change, negative = inhibition; 0.25% of 71,000 active; note: % is set by controls: 0 for no effect and ±100 for the full control effect
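Reconstituted *E. coli* holoenzyme (0.35 nM Pol III, 1 nM beta, 154 nM SSB, 2 nM primase) was preincubated with compound for 15 min at RT. Synthesis on 1.4 nM ssM13Gori ran 35 min, then was stopped with PicoGreen/EDTA and read as dsDNA fluorescence.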
HEK293 cAMP ctrl: parental HEK293 cAMP activation (counter-screen) | parental HEK293 CNG cAMP sensor, membrane potential fluorescence | Potency, µM (series often up to 57.1 µM), inactives show at the highest dose activation, actives largely listed as activators | 2.5% of 73,000 active; note: % of control where 0% means no effect; nearly all actives have a fitted effect of over 55% in size
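Counterscreen for endogenous-receptor signalling: CNG-channel HEK 293 cells report cAMP rise by membrane depolarization. After 60 min dye equilibration with 100 uM RO 20-1724, compounds incubated 30 min before bottom-read fluorescence at 590 nm.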
TSHR ag: agonists of human thyroid stimulating hormone receptor. P16473. HEK293-CNG-TSHR cells (CNG channel as cAMP sensor), membrane potential dye, cAMP. 0.48% of 73,000 active. Potency, µM (series often up to 57.1 µM), without a hit: at the top dose activation, usual class: activators; active = well fitted activation curve with a large enough effect in the main read-out, with a control signal flat, not every such curve was filed as active; inconclusive = small, poorly fitted or top-dose-only effect, or a change in a side signal; inactive = no such curve, though single readings can be large or run the other way; % of control where 0% means no effect;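 note: the control signal comes from parental cells without the receptor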
Target sequence (P16473 whole entry, looked up): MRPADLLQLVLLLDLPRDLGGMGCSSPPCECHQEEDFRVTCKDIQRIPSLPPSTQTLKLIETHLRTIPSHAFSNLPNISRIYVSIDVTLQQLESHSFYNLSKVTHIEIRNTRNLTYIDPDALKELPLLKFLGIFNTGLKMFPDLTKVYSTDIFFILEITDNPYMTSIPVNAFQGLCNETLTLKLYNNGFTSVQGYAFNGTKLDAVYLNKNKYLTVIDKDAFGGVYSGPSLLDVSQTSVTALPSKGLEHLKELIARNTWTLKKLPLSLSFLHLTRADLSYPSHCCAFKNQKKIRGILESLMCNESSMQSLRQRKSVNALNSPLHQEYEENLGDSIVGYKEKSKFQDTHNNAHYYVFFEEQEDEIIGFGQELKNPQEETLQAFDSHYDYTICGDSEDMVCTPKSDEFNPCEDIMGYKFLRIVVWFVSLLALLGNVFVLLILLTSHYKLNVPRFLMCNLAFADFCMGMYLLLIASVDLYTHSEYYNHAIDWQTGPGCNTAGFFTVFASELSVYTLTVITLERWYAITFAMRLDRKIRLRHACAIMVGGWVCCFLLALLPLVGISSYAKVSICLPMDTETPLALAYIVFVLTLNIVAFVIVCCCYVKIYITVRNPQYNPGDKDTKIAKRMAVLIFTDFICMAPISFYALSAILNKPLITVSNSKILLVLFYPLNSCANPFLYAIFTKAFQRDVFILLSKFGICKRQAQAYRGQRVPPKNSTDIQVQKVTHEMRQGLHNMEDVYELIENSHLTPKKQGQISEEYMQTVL
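HEK 293 cells stably expressing TSHR and a modified CNG channel, with CNG-only parental cells as counterscreen, were preloaded 60 min at room temperature with membrane potential dye containing 100 uM RO 20-1724. Compound exposure was 30 min, and depolarization was read as fluorescence at 590 nm.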
Hsp90 Hop PPI: changes Hsp90-Hop TPR2A binding signal, up or down. AID 595. 0.44% of 71,000 active. AlphaScreen TPR2A-His6 binding biotin-Hsp90 C-terminal peptide. Potency, µM (series often up to 57 µM), inactives show at the top dose activity change, negative = inhibition; active = well fitted curve in either direction with a large enough effect; inconclusive = small, poorly fitted or top-dose-only effect, or another doubt; note: % is set by controls: 0 for no effect and ±100 for the full control effect
An asterisk follows results filed as active; i = inactive; ? = inconclusive; / = no result shown; ! = repeats disagree; [ ] = another dose, or the depositor's remark. Unless noted, calls come from the whole dose curve; as a rule, active = well fitted curve in the direction sought with a large enough effect; inconclusive = small, poorly fitted or top-dose-only effect, or another doubt; inactive = no such curve, though single readings can be large; an effect the other way counts as inactive or inconclusive. Potency is the fitted concentration of half-maximal effect.

SMILES	Tau fil binding	DNA Pol III inh	HEK293 cAMP ctrl	TSHR ag	Hsp90 Hop PPI
N#Cc1sc2nc3c(c(-c4ccco4)c2c1N)CCCC3	3.2µM*	-16%	23%	/	-3%
O=C(O)[C@@H]1[C@H](C(=O)O)[C@H]2C(=O)C=C[C@H]1N2Cc1ccccc1	-5%[11.4 µM]	-7%[11.4 µM]	0%[11.4 µM]	-1%[11.4 µM]	-1%[11 µM]
COc1ccc2oc(=O)c(C(=O)N3CCN(c4ccccc4)CC3)cc2c1	-9%	3%	7%	10%	-4%
CNC(=O)c1cc2cccc(OC)c2oc1=O	-5%	-9%	-4%	-6%	-1%
CCCc1ccc(Oc2cn[nH]c2-c2ccc(O)cc2O)cc1	0.79µM*	-10%[11.4 µM]	-3%[11.4 µM]	-13%[11.4 µM]	-18%[11 µM]
O=c1c(-c2cccs2)nc2cnc(N3CCOCC3)nc2n1-c1ccccc1	i	4%	26%	4%	3.2µM*
CN1C(=O)CC(N2CCC(c3nc4ccccc4[nH]3)CC2)C1=O (stereo not drawn)	20µM*	6%	13%	-2%	-5%[2.3 µM]
CCOC(=O)N/N=C1/C[C@@H](O)[C@@H](O)[C@@H]2[C@@H]3C(=O)N(Cc4ccc5c(c4)OCO5)C(=O)[C@H]3CC[C@H]12	/	/	2%[11.4 µM]	-6%[11.4 µM]	/
Cc1cc(C)n(-c2ncc(-c3ccccc3)nn2)n1	25µM*	-6%	-4%	-4%	?
CCOC(=O)C1=C(C)Nc2nc(C)nn2C1c1ccc(OCC)c(OC)c1 (stereo not drawn)	0%	10%	-4%	-3%	-2%
COc1ccc(CNc2ncncc2-c2ccccc2Cl)c(OC)c1	7%	2%	32µM*	?	-1%
C[N+](C)(CCCOc1ccccc1)c1ccccc1	4%[25.6 µM]	-9%[25.6 µM]	19%[25.6 µM]	8%[25.6 µM]	-4%[26 µM]
Cc1cc(C)n(-c2nc(Nc3ccccc3)nc(-n3nc(C)cc3C)n2)n1	0%	-12%	16%	19%	0%
CCN=c1scc(-c2ccc3c(c2)NC(=O)CO3)n1N=C1CCCC1	13µM*	2%	-7%	-7%	?
O=C(NCc1nc2ccccc2[nH]1)[C@H]1C[C@@H]1[C@H](NP(=O)(c1ccccc1)c1ccccc1)c1ccccc1	-4%	10%	13µM*	?	-10%
COc1ccc(C2C(C(C)=O)=C(C)N=c3s/c(=C\c4ccc5c(c4)OCO5)c(=O)n32)c(OC)c1 (stereo not drawn)	4µM*	6%	-3%	8%	-30%
CC(=O)OCC1OC(C#Cc2ccc(C)cc2C)C=CC1OC(C)=O (stereo not drawn)	/	/	1%[11.4 µM]	8%[11.4 µM]	/
CCOCC(=O)Nc1nc2ccc(OC)cc2s1	-2%	-2%	5%	-3%	-4%
O=C(c1ccccc1)n1nc(-c2ccccc2)nc1NCc1ccco1	-21%	4%	19%	25µM*	8%
COc1ccc(-n2c(=O)cnc3cnc(Oc4cccc(Cl)c4)nc32)cc1	-4%	-5%	?	?	-5%
Cc1cc(C(=O)CSc2nnc(-c3ccccc3F)o2)c(C)n1Cc1cccs1	i	4%	?	?	-2%
O=S1(=O)Nc2c(ccc3cccnc23)-c2ccccc21	-11%	-24%	?	?	3.2µM*
CC(C)=CCC/C(C)=C/CO/N=C1/C[C@@H](O)[C@@H](O)[C@@H]2[C@H]3C(=O)N(c4ccc(F)cc4F)C(=O)[C@@H]3CC[C@@H]12	/	/	-21%[11.4 µM]	-11%[11.4 µM]	/
c1ccc2c(N3CCCCC3)nc(N3CCCC3)nc2c1	83%	-2%	13µM*	?	-5%
O=C(O)CCc1ccc(-c2ccccc2)[nH]1	-7%[11.4 µM]	-5%[11.4 µM]	11%[11.4 µM]	2%[11.4 µM]	2%[11 µM]
SMILES	Tau fil binding	DNA Pol III inh	HEK293 cAMP ctrl	TSHR ag	Hsp90 Hop PPI
CCN(CC)c1ccc(NC(=O)c2ccc(Br)o2)cc1	3.2µM*	3%[11.4 µM]	2%[11.4 µM]	0%[11.4 µM]	-29%[11 µM]
COc1cc(N)ccc1Cc1ccc(N)cc1OC	25µM*	-7%	-1%	/	-13%
COc1cc(NC(=O)C2COc3ccccc3O2)c(OC)cc1Cl (stereo not drawn)	6%	-5%	16µM*	?	22%
CCn1c(C)nc2cc(-c3nnc(-c4c(-c5ccccc5)noc4C)o3)ccc21	255%	2%	20µM*	?	-3%
CCc1cc(C(C)=O)c(O)cc1OCCCCCC(C)(C)c1nn[nH]n1	/	/	20µM*	?	/
O=C1CCC(C(=O)Nc2cccc3ccccc23)N1 (stereo not drawn)	2%	4%	0%	-6%	-3%
CCCc1cc2c(n1Cc1ccc(OC)cc1)C(C)C1CN(C(=O)c3ccccc3)C(C)(C(=O)OC)C21 (stereo not drawn)	6%	14%	30%	5%	0%
Cc1c(N)c(=O)n(-c2ccccc2)n1C	5%[25.6 µM]	6%[25.6 µM]	0%[25.6 µM]	-4%[25.6 µM]	-3%[26 µM]
c1ccc2c(c1)Cc1cc3cc4c(cc3nc1-2)OCO4	13%	-21%	24%	/	14%
Cc1ccc2nc(Nc3ccc4[nH]c(=O)[nH]c4c3)c(-n3nc(C)cc3C)nc2c1	0.63µM*	-2%	-28%	-32%	-9%
O=C(O)C[C@H](Cc1ccccc1)C(=O)O	-6%[11.4 µM]	-7%[11.4 µM]	2%[11.4 µM]	-1%[11.4 µM]	0%[11 µM]
Cc1cccc(NC(=O)Nc2ccc(C#N)cc2)n1	118%	25µM*	7%	1%	-2%
COC(=O)N1CCC2(CCN(C(=O)Nc3ccc(OC)cc3)CC2)CC1	9%	-6%	16µM*	?	-5%
CO[C@@H]1COC(=O)[C@@H](C)COC(=O)[C@@H](C)NC(=O)C/C=C\[C@@H]1C	/	/	-2%[11.4 µM]	-3%[11.4 µM]	/
CN1CCN(c2nc3ccccc3nc2C(C#N)C(=O)OC2CCCCC2)CC1 (stereo not drawn)	0.63µM*	4%	-51%	?	-6%
CS(=O)(=O)N1CCC2(CCCN(Cc3cc(C(F)(F)F)cc(C(F)(F)F)c3)C2)CC1	-5%	12%	16%	/	-18%
Nc1nonc1-c1nc2ccccc2n1CC(=O)N1CCCCC1	-12%	-3%	?	?	-2%
C=CCn1cnc2c(c1=O)c1nc3ccccc3nc1n2/N=C/c1cccc(OC)c1	3.2µM*	-7%	-9%	-8%	-3%
O=C1NC(c2cccs2)Nc2sc3c(c21)CCCC3 (stereo not drawn)	2.5µM*	?	3%	-3%	?
CCOC(=O)c1sc(NC(=O)CSc2ncn[nH]2)c(C#N)c1C	-28%	-5%	-1%	11%	-8%
CN(C)c1ccc(-c2nc(NC3CCNCC3)c3ccccc3n2)cc1	i	?	-6%	-8%	-7%
COCCn1c(C)cc(C(=O)CSc2nc(C)cc(C)c2C#N)c1C	26%	1%	17%	/	-5%
O=S(=O)(NCCCCCCc1ccccc1)c1cccc2c(Cl)cccc12	?	-1%	16%	6%	40µM*
O=S(=O)(NC1CCCCC1)c1cccc(-c2nnc(-c3ccccc3)o2)c1	86%	0%	20µM*	?	3%
CCCOc1ccc(N2C(=O)CC(N(O)c3ccccc3)C2=O)cc1 (stereo not drawn)	25µM*	5%	-17%	-20%	-3%
Cc1ccc(S(=O)(=O)N2CCC(C(=O)O)(c3ccccc3)CC2)cc1	4%[11.4 µM]	7%[11.4 µM]	-8%[11.4 µM]	12%[11.4 µM]	-4%[11 µM]
